Drawing on PubChem BioAssay (Tox21), this text covers Potency, outcome and max activation for eight compounds.

A number with no mark means an inactive call. Records with an inconclusive call do not appear. The source made the active and inactive calls. Unless noted, calls follow the shape of the dose curve; as a rule, active = well fitted curve in the direction sought with a large enough effect in the repeat runs; inconclusive = weak or mixed curves; inactive = no such curve, though single readings can be large; an effect the other way counts as inactive or inconclusive.

The target of assay [1] is Progesterone receptor (Homo sapiens) (UniProt P06401). The experiment in a line: qHTS assay to identify small molecule agonists of the progesterone receptor (PR) signaling pathway (AID 1346784; calls by dose curve; also: nearly all actives have a fitted effect of over 30% in size). The procedure, abridged:
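Compounds were tested for PR agonism in HEK 293T cells bearing a beta-lactamase gene under UAS control. Treatment lasted 16 hr at 37C; signal came from fluorescence of a FRET substrate.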
For orientation: Quantitative high-throughput screening tests each substance at several concentrations.

Assay [2] has the same target. The experiment in a line: qHTS assay to identify small molecule antagonists of the progesterone receptor (PR) signaling pathway (AID 1346795; active = well fitted inhibition curve with a large enough effect in the signal ratio in the repeat runs, not every such curve was filed as active; the % refers to the signal ratio). In short, it runs like this:
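In HEK293T cells bearing the PR-UAS-bla reporter, compound effects on promegestone-driven (1 nM) beta-lactamase expression are assessed after 16 hr using a fluorescent FRET substrate incubated 2 hr at room temperature.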

Assay [3] can be described thus: qHTS assay to identify small molecule agonists of the progesterone receptor (PR) signaling pathway - cell viability counter screen (AID 1346799; calls by dose curve; also: nearly all actives have a fitted effect of over 45% in size). The procedure, abridged: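 Here, 3,000 PR-UAS-bla HEK293T cells per well were treated with compounds for 16 hr after a 6 hr preincubation at 37C and 5% CO2; cell viability is the CellTiter-Glo luminescence signal.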
Assay [4] is described as follows: qHTS assay to identify small molecule agonists of the TGF-beta/Smad signaling pathway - cell viability counter screen (AID 1346829). Also: top concentration of the series differs between compounds; nearly all actives have a fitted effect of over 45% in size. In short, it runs like this:
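In parallel with the Smad reporter read, viability of HEK 293T cells stably carrying SBE-bla is quantified by ATP luminescence following 5 hr compound treatment.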

Assay [5] in a line: qHTS assay to identify small molecule agonists of the TGF-beta/Smad signaling pathway (AID 1346859; active = well fitted activation curve with a large enough effect in the signal ratio in the repeat runs, not every such curve was filed as active; the % refers to the signal ratio; also: series mostly up to about 77 µM). The procedure, abridged: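 Each well held 4,000 SBE-bla HEK 293T cells incubated overnight before compound addition; 5 hr later the cleavable FRET substrate went on for 2 hr at room temperature, and fluorescence was read at two emissions.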
Assay [6] deals with Thyrotropin-releasing hormone receptor (Homo sapiens) (UniProt P34981). The experiment in a line: qHTS assay to identify small molecule antagonists of the thyrotropin-releasing hormone receptor (TRHR) signaling pathway (AID 1346877; active = well fitted inhibition curve with a large enough effect in the repeat runs, not every such curve was filed as active; also: series mostly up to about 51 µM). The procedure, abridged:
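Antagonism is measured as suppression of the calcium response to 1 nM TRH in TRHR-HEK293 cells that have been dye-loaded for 2 h at 37 °C after overnight plating. Each compound is tested at 15 concentrations in triplicate.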

Assay [7] has the same target. The experiment in a line: qHTS assay to identify small molecule agonists of the thyrotropin-releasing hormone receptor (TRHR) signaling pathway (AID 1346891; calls by dose curve; also: series mostly up to about 58 µM). In short, it runs like this: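 Screening of agonists relied on calcium signalling in HEK293 cells expressing human TRHR: dye loading 2 h at 37 °C preceded compound addition and a 3-min fluorescence time course.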

Assay [8] in a line: Human pregnane X receptor (PXR) small molecule agonists, qHTS cell viability counter screen (AID 1346977). Also: nearly all actives have a fitted effect of over 50% in size. The procedure, abridged:
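Tox21 qHTS format; PXR-Luc HepG2, 2,000/well, charcoal-stripped FBS 5%. Cpd exposure 24hr. Read: CellTiter-Fluor fluorescence, multiplexed with luciferase.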

Assay [9] can be described thus: Caspase-3/7 induction in HepG2 cells by small molecules, qHTS assay (AID 1346978). Also: nearly all actives have a fitted effect of over 15% in size. The procedure, abridged:
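Wild-type HepG2 cells (2,000/well) were settled 5 h at 37 C, 5% CO2, then exposed to compounds in DMSO for 17 h. Caspase-3/7 activity was read by luminescence 30 min after adding Caspase-Glo 3/7 reagent at room temperature.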

Assay [10] can be described thus: Caspase-3/7 induction in CHO-K1 cells by small molecules, qHTS cell viability counter screen (AID 1346979). Also: nearly all actives have a fitted effect of over 35% in size. In short, it runs like this: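 CellTiter-Fluor viability check, qHTS format: wild-type CHO-K1, 16hr compound treatment, 1hr reagent incubation, fluorescence read.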
Assay [11] in a line: Caspase-3/7 induction in CHO-K1 cells by small molecules, qHTS assay (AID 1346980). Also: nearly all actives have a fitted effect of over 15% in size. The procedure, abridged:
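Wild-type cells were seeded at 1,500 per well and settled 5 hr at 37 C, 5% CO2, then exposed to DMSO-dissolved compounds for 17 hr. Caspase-Glo 3/7 reagent was added, and luminescence was read after 30min at room temperature.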

The nature of assay [12]: Caspase-3/7 induction in HepG2 cells by small molecules, qHTS cell viability counter screen (AID 1346981). Also: nearly all actives have a fitted effect of over 30% in size. Also: potency is read from the fitted curve at half-maximal effect. The procedure, abridged:
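Cell viability is measured as a cytotoxicity counter screen alongside the Caspase-Glo 3/7 readout in identical wells. Wild-type HepG2 cells are treated with test compounds for 16 hr at 37 C before CellTiter-Fluor addition and a 1-hr incubation.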

The target in assay [13] is Nuclear receptor subfamily 1 group I member 2 (Homo sapiens) (UniProt O75469). The experiment in a line: Human pregnane X receptor (PXR) small molecule agonists, qHTS assay (AID 1346982). Also: nearly all actives have a fitted effect of over 35% in size. In short, it runs like this: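 Cells: HepG2 stably carrying PXR-Luc. Medium held 5% charcoal-stripped FBS. Compounds in DMSO added after 5 hr plating, incubated 24 hr, then luminescence quantified with ONE-Glo.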

The target of assay [14] is Cytochrome P450 2D6 (Homo sapiens) (UniProt P10635). The assay can be described thus: Cytochrome P450 Family 2 Subfamily D Member 6 (CYP2D6) small molecule antagonists: luciferase reporter qHTS assay (AID 1671196). Also: nearly all actives have a fitted effect of over 50% in size. Also: potency is read from the fitted curve at half-maximal effect. In short, it runs like this: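 Enzyme and proluciferin substrate were first combined with test chemical for 10 min at room temperature. Adding NADPH regeneration solution started a 1 h reaction, stopped with luciferin detection reagent and read by luminescence 20 min later.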
Background: In a reporter assay the amount or activity of a reporter protein is the signal.

Assay [15] addresses Cytochrome P450 2C19 (Homo sapiens) (UniProt P33261). The assay can be described thus: Cytochrome P450 Family 2 Subfamily C Member 19 (CYP2C19) small molecule antagonists: luciferase reporter qHTS assay (AID 1671197). Also: nearly all actives have a fitted effect of over 65% in size. Also: potency is read from the fitted curve at half-maximal effect. In short, it runs like this: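 Compounds were tested on CYP2C19 activity via proluciferin conversion to luciferin. The 37C, 1 h reaction followed NADPH addition; detection reagent stopped it.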

Assay [16] is described as follows: qHTS assay to identify small molecule antagonists of the progesterone receptor (PR) signaling pathway - cell viability counter screen (AID 1346798). Also: series mostly up to about 92 µM; nearly all actives have a fitted effect of over 50% in size. The procedure, abridged: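 Following a 4 hr attachment, PR-UAS-bla HEK293T cells in charcoal-stripped FBS medium were exposed to compounds with R5020 for 16 hr; CellTiter-Glo was added and luminescence read after 30 min at room temperature.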

Assay [17] is described as follows: qHTS assay to identify small molecule antagonists of the TGF-beta/Smad signaling pathway - cell viability counter screen (AID 1346824). Also: nearly all actives have a fitted effect of over 50% in size. In short, it runs like this:
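SBE-bla HEK 293T cells were plated overnight at 37 C, then given compounds in DMSO plus TGF-beta1 (added as 0.25 ng/mL solution) for 5 hr. After the bla read, CellTiter-Glo was added to the same wells and luminescence read after 30 min at room temperature.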

In assay [18] the target is Nuclear receptor subfamily 1 group I member 2 (Rattus norvegicus) (UniProt Q9R1A7). The experiment in a line: Rat pregnane X receptor (rPXR) activation by small molecules, qHTS assay (AID 1346983). Also: nearly all actives have a fitted effect of over 20% in size. The conditions noted are these: rPXR luciferase reporter cells, One-Glo luminescence, 24 h; hits give high values. In short, it runs like this: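 Cell-based rPXR luciferase reporter assay, 2,000 cells per well, rested 5hr at 37 C before compound addition in DMSO, then 24 hr at 37 C. One-Glo reagent was added and luminescence read after 30 min at room temperature.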

The target of assay [19] is Nuclear receptor subfamily 1 group I member 2 (Homo sapiens) (UniProt O75469). The experiment in a line: CYP3A4 induction through human pregnane X receptor (PXR) by small molecules, qHTS assay (AID 1346984). Also: nearly all actives have a fitted effect of over 40% in size. The procedure, abridged: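 Quantitative HTS in DPX-2 cells, i.e. HepG2 transfected with PXR response element and CYP3A4-promoter luciferase. Compounds in DMSO incubated 24hr at 37C; then P450-Glo CYP3A4 substrate, 3uM final, 3hr; One-Glo luminescence.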

Assay [20] shares this target. The assay can be described thus: Human pregnane X receptor (PXR) activation by small molecules, qHTS assay (AID 1346985). Also: nearly all actives have a fitted effect of over 40% in size. The procedure, abridged: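 DPX-2 cells (HepG2 co-transfected with a PXR response element and a CYP3A4-promoter luciferase construct) were seeded at 2,000 per well, rested 5 hr at 37C, then exposed to DMSO-dissolved compounds for 24 hr. Activation was read as luciferase luminescence.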
% is scaled to controls: 0 for no effect and ±100 for the full control effect.

Sequence of Cytochrome P450 2D6 (Homo sapiens) (P10635 whole entry, looked up): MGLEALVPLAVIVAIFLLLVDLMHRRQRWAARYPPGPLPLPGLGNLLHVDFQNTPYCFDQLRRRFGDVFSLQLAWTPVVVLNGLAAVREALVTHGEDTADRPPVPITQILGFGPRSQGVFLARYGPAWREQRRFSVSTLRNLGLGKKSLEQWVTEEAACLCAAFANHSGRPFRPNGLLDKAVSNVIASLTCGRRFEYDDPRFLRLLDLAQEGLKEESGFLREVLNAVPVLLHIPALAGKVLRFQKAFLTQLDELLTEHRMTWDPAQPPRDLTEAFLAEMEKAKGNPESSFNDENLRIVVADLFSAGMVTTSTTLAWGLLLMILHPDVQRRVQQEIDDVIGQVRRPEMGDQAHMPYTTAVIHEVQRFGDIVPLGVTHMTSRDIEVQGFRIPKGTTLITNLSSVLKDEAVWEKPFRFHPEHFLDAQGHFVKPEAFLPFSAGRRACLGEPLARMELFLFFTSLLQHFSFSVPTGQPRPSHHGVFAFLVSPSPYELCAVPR
Sequence of Nuclear receptor subfamily 1 group I member 2 (Homo sapiens) (O75469 whole entry, looked up): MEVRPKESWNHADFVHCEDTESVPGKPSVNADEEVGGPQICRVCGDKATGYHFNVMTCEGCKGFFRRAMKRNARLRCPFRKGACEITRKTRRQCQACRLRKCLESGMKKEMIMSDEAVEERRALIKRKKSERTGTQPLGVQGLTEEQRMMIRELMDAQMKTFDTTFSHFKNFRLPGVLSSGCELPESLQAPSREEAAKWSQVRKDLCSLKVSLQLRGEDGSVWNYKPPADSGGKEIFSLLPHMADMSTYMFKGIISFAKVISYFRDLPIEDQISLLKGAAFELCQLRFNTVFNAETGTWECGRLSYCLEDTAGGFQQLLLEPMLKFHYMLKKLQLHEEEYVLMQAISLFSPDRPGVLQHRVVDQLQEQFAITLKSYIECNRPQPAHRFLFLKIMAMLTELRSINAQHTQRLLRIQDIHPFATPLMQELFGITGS
Sequence of Progesterone receptor (Homo sapiens) (P06401 whole entry, looked up): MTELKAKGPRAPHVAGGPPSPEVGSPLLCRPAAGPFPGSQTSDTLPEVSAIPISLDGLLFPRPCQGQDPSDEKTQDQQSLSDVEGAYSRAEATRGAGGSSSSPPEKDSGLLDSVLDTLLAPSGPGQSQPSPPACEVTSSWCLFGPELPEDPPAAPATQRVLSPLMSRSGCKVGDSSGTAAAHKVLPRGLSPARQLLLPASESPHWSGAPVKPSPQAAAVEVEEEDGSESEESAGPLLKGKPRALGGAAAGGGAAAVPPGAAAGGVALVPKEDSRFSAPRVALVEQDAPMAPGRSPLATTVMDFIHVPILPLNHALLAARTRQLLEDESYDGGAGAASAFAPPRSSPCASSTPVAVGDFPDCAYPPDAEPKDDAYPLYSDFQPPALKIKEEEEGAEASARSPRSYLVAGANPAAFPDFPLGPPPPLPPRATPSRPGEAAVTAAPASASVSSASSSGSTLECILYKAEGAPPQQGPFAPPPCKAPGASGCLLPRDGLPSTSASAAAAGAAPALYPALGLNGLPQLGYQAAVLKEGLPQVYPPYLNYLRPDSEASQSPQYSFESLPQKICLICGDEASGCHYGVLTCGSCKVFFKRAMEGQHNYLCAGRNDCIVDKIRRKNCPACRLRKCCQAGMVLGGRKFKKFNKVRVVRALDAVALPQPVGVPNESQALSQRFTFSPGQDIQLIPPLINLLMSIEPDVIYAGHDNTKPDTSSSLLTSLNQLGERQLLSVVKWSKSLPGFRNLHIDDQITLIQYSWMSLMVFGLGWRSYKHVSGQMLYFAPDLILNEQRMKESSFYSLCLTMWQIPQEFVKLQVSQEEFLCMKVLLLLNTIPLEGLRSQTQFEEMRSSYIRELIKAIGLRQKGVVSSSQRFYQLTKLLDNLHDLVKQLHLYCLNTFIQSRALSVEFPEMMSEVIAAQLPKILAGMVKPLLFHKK
Sequence of Thyrotropin-releasing hormone receptor (Homo sapiens) (P34981 whole entry, looked up): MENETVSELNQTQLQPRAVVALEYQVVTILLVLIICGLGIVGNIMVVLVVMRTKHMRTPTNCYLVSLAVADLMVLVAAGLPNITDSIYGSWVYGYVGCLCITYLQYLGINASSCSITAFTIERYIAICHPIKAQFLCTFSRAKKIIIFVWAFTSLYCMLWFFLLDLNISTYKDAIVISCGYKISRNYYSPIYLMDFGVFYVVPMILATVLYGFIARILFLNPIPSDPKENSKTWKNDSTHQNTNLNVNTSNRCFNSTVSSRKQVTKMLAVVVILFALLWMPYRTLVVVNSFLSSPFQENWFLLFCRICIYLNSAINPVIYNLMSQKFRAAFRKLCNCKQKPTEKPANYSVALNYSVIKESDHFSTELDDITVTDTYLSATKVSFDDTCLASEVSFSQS
Sequence of Cytochrome P450 2C19 (Homo sapiens) (P33261 whole entry, looked up): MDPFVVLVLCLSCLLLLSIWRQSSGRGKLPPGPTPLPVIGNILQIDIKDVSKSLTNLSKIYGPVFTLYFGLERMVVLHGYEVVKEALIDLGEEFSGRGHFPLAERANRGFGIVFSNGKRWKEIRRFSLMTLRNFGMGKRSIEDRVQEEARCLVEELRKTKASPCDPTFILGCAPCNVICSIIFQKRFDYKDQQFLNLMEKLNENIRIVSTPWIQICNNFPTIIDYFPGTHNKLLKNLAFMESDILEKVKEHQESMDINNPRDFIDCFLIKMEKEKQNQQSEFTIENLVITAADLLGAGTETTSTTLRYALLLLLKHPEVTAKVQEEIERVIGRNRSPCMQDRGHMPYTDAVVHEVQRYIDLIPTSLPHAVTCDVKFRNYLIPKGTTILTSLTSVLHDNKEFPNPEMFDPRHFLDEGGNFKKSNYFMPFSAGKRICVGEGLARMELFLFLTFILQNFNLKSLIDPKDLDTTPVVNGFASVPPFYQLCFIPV
Sequence of Nuclear receptor subfamily 1 group I member 2 (Rattus norvegicus) (Q9R1A7 whole entry, looked up): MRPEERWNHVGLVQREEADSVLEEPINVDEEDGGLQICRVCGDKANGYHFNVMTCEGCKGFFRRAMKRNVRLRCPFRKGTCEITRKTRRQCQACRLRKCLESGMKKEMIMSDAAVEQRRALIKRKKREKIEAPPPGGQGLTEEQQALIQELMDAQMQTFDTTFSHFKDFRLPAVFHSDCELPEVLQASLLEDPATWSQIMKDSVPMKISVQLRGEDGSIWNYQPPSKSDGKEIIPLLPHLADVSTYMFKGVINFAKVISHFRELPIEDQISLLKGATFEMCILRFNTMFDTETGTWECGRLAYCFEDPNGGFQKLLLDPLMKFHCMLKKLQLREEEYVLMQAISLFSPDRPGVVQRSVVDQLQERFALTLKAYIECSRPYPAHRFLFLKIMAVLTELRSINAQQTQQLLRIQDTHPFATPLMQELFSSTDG

As for `FC(F)(F)c1ccccc1-n1ccnc1`, the Potency entry in assay [1], in assay [2], in [3], in [8], in assay [9] and in assay [10] was “inactive” each time. For the same compound, the Potency result in [12] and in assay [13] was “inactive” throughout. Also, the result in [4], in assay [5], in assay [6], in assay [7] and in assay [11] was inactive. In addition, the Potency was 2.19 µM (active) in assay [14] and 5.49 µM (active) in assay [15].

Turning to `COc1cc(NS(=O)(=O)c2ccc(N)cc2)nc(OC)n1`, the Potency result in assay [1], in assay [2], in assay [16], in [8], in assay [9] and in [10] was “inactive” each time. Moreover, the Potency result in assay [12], in [13], in [19], in assay [20], in [14] and in [15] was “inactive” each time. Besides, the call in assay [17], in assay [4], in [5], in assay [6], in assay [7] and in [11] was inactive. In [18], the max activation was -2.35%.

As for `COC(=O)CCCCCCCC(=O)OC`, the Potency entry in [1], in assay [2], in assay [16], in [8], in assay [9] and in [12] was “inactive” each time. Further, the Potency entry in assay [13] and in assay [15] was “inactive” in each case. For the same compound, the compound was classed as inactive in assay [17], in [4], in assay [5], in assay [6], in assay [7] and in assay [11].

Regarding `CC1(C)S[C@@H]2[C@H](N=CN3CCCCCC3)C(=O)N2[C@H]1C(=O)O`, the Potency entry in assay [1], in assay [2], in assay [16], in assay [8], in [9] and in assay [12] was “inactive” throughout. Besides, the Potency result in assay [19], in [20], in [14] and in assay [15] was “inactive” in each case. The compound was classed as inactive in assay [17], in assay [4], in [5], in assay [6], in [7] and in assay [11]. Moreover, in assay [18], the max activation is -0.392%.

Take `CC(S)C(=O)NCC(=O)O` (stereo not given): the Potency result in [1], in assay [2], in [16], in assay [8], in assay [9] and in assay [10] was “inactive” in each case. In addition, the Potency result in [12], in assay [13], in assay [19], in [20], in [14] and in assay [15] was “inactive” throughout. For the same compound, the result in [17], in [4], in assay [5], in [6] and in assay [11] was inactive. Besides, the max activation in assay [18] is -1.79%.

`CCCOC(=O)C(C)O` (stereo not given): the Potency entry in [1], in assay [2], in assay [16], in assay [3], in assay [8] and in assay [10] was “inactive” in each case. Also, the Potency result in [12] and in assay [13] was “inactive” throughout. In addition, the compound was called inactive in assay [4], in assay [7] and in assay [11].

Consider `N[C@@H](CCC(=O)Nc1ccc([N+](=O)[O-])cc1)C(=O)O`, for which the Potency entry in assay [1], in [16], in assay [3], in assay [9], in assay [10] and in [15] was “inactive” in each case. For the same compound, the compound was called inactive in assay [17], in assay [4], in [5], in assay [6], in [7] and in assay [11]. The Potency in assay [12] was 54.5 µM (active).

Regarding `O=S(=O)(O)CCN1CCN(CCO)CC1`, the Potency result in assay [1], in assay [2], in assay [8], in assay [9], in assay [10] and in assay [12] was “inactive” in each case. Further, the Potency result in assay [13] and in assay [15] was “inactive” in each case. Besides, the call in assay [17], in [4], in [6], in assay [7] and in assay [11] was inactive.
